In the supplement of paper PMC12636033:
± gives the standard deviation of the averaged measurements. Whole data set: some 33,000 sequences, median “E-score (rank enrichment, -0.5 to 0.5)” near -0.0028, cut for the highest 2% near 0.23. The list comes from a sample in which the highest values are over-represented; it also holds similar and randomly drawn sequences.

test system: 2Sb-muMax20 (muMax20 with two 1,3-bis(methyl)benzene Cys staples, A13C/A17C and Q88C/A92C, C-terminal Lys); experiment: PBM 8-mer E-score (E-score (rank enrichment, -0.5 to 0.5)); higher = stronger preferential binding
Description: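 Protein binding microarray (universal PBM chip covering all 10-mers in fixed probe flanks) with chemically synthesized human Max(13-93) bHLH-LZ analogs (not full-length Max) bearing noncanonical residues (hArg, Tha, Aib, Nle at 65) and aromatic Cys staples. Read-out per 8-mer (and its reverse complement): E-score (rank-based enrichment, -0.5 to 0.5) and Z-score of median probe intensity.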

Sequence	PBM 8-mer E-score
TCCCTTCA	0.0279 ± 0.022
CGACTCAC	-0.236 ± 0.04
ATATTATA	0.242 ± 0.052
ATAAATAT	0.239 ± 0.042
CCTATATC	0.0672 ± 0.019
ATAAACAC	0.0999 ± 0.056
CCTGTTAC	0.274 ± 0.049
GAATATTA	0.238 ± 0.066
AAGCCCCG	0.0771 ± 0.022
ATTCATAC	0.276 ± 0.044
TATCCCCA	0.282 ± 0.018
TAATATGA	0.168 ± 0.022
ATATGATG	0.141 ± 0.0096
CAAGCGCC	-0.226 ± 0.091
CCGCCCAA	-0.0271 ± 0.08
AACGTGTC	-0.0169 ± 0.047
ATGTAAGA	0.104 ± 0.011
GGCTACGA	-0.0832 ± 0.011
TACGTGAA	0.0248 ± 0.06
AGCTTAGC	-0.123 ± 0.011
ACTTTGCG	0.0825 ± 0.063
CAGCAGGC	-0.139 ± 0.04
ATTCCCCA	0.345 ± 0.0051
ATGCCGGG	-0.256 ± 0.0027
GCCCGAAC	-0.0411 ± 0.062

Sequence	PBM 8-mer E-score
CACCCCTA	0.228 ± 0.018
AGTTGGGG	0.235 ± 0.015
CTGACTTA	0.107 ± 0.048
CTACCCAA	0.085 ± 0.019
ATCGCGAA	0.0277 ± 0.02
GAGTGCAC	-0.0155 ± 0.11
ATTACCCA	0.2414 ± 0.0019
CATACGTC	-0.00541 ± 0.00038
AGAGCGTA	0.00302 ± 0.045
TAATTATA	0.262 ± 0.03
CTAATCAC	0.14 ± 0.0037
AATCCCGT	-0.000655 ± 0.018
ATCACGCG	0.239 ± 0.026
GAAAGCTA	0.0215 ± 0.023
AGTAACCC	0.0955 ± 0.019
CCAACGTA	-0.0251 ± 0.052
CATGTACA	0.125 ± 0.1
GCTAAAGA	0.0447 ± 0.088
ACGTATGA	0.127 ± 0.02
AGCGTCGG	-0.117 ± 0.08
CACCCAAA	0.211 ± 0.02
AACGTTAC	0.0258 ± 0.019
AAACCGTG	-0.0746 ± 0.026
ACCGGCGT	-0.189 ± 0.05
CGCTGTTC	-0.0947 ± 0.036

Sequence	PBM 8-mer E-score
TAACGGAA	0.149 ± 0.021
GAACGTGA	0.00502 ± 0.1
TAACTAGA	0.238 ± 0.031
CAATGCAA	0.0811 ± 0.012
GGGGCTAA	0.0894 ± 0.033
GCGTGGTA	0.0782 ± 0.019
AGGCCGCG	-0.113 ± 0.078
TAAACTAA	0.233 ± 0.028
GAAGGAGA	0.278 ± 0.031
CCTCACTA	0.127 ± 0.035
ACCCCGAT	0.136 ± 0.042
ACTTCTCT	-0.115 ± 0.094
AGCGGTAA	-0.128 ± 0.0078
GACAATGC	0.0134 ± 0.02
GTAGCTAC	0.0481 ± 0.06
AGACCCCA	0.283 ± 0.011
ACACAGAG	-0.0541 ± 0.0044
GCCCACCC	0.359 ± 0.045
GGGTCTTA	0.104 ± 0.061
GATACAAC	0.0906 ± 0.034
AAAGATAA	0.124 ± 0.033
AATGACCG	-0.0804 ± 0.021
TCCGTCCA	-0.0552 ± 0.013
GATTAATC	-0.0411 ± 0.03
AGGGTCTC	-0.0134 ± 0.094

Sequence	PBM 8-mer E-score
CCAGGGGG	-0.31 ± 0.076
TGACACAA	0.239 ± 0.0028
ATCTACTG	-0.00445 ± 0.014
TAGTAGAA	-0.0551 ± 0.015
ATCGCGAT	0.255 ± 0.036
CCGCACTA	-0.0974 ± 0.0081
CAACACAA	0.0293 ± 0.052
GACCGACC	-0.162 ± 0.012
GGTTCGCA	-0.146 ± 0.0032
TATCATAA	0.181 ± 0.012
GGAATTAA	0.166 ± 0.031
AAGCCAAA	-0.0671 ± 0.036
GTGATCAA	-0.00195 ± 0.013
AGCTACTA	0.0815 ± 0.033
AATCCCAT	0.185 ± 0.057
AGAATTGG	0.092 ± 0.037
GTGCGAAC	-0.083 ± 0.0049
ACGCCACA	0.113 ± 0.019
ATTGATTA	0.0825 ± 0.032
ACATCATC	0.0415 ± 0.031
ACATGAAA	0.0717 ± 0.024
ACATATGG	0.15 ± 0.036
ACGCGCGG	0.178 ± 0.038
CTACGCGC	-0.0145 ± 0.047
ATCACGCA	-0.037 ± 0.094

Sequence	PBM 8-mer E-score
CACGAATA	0.0625 ± 0.022
CCTGTTAA	0.0396 ± 0.043
TACAAACA	-0.0196 ± 0.043
GCTGTCGA	-0.165 ± 0.0033
ACACGTAT	0.205 ± 0.022
AAACAAAC	0.0967 ± 0.0062
AAAACTAA	0.132 ± 0.019
CCATCGCG	0.124 ± 0.044
CCAATCTC	0.256 ± 0.024
CACGCGTC	0.2 ± 0.0088
GATATGAA	0.103 ± 0.013
ACAATCTC	0.149 ± 0.018
ACTATTAT	0.194 ± 0.027
ACACGGGT	-0.046 ± 0.012
GGTTGTTA	0.116 ± 0.038
GTCGTAAC	0.00633 ± 0.033
AGCAGATC	-0.143 ± 0.068
AGTATAAC	-0.0733 ± 0.029
CATAATTA	0.203 ± 0.039
CATTCATA	0.264 ± 0.046
CCTATCGA	0.15 ± 0.023
GGGACCGA	-0.24 ± 0.04
CAAGGTTA	-0.0419 ± 0.083
CCCCACAG	-0.09771 ± 0.00011
CCACCCCG	0.0359 ± 0.026

Sequence	PBM 8-mer E-score
ACTTCAGA	-0.161 ± 0.095
AAACGATA	0.0414 ± 0.058
TGCGCGAA	0.146 ± 0.011
CCCTACGC	0.0539 ± 0.023
ACGTGTGC	0.2375 ± 0.00032
CAAGCGCA	0.27 ± 0.03
AGATAACC	0.0753 ± 0.022
ACATATAC	0.137 ± 0.0056
CCAATTGA	0.252 ± 0.0093
AATAAAAA	0.187 ± 0.046
CTATGCCA	0.0722 ± 0.02
ATATATAC	0.289 ± 0.038
CTATCAAG	0.0675 ± 0.11
CCCCATAA	0.3007 ± 0.003
AGGGGTGG	0.287 ± 0.046
CGGCTAAC	-0.13 ± 0.011
ATAACGTC	0.0413 ± 0.0089
CCAATTAA	0.159 ± 0.045
TCCACCCA	0.0351 ± 0.068
GTCCATTA	0.107 ± 0.015
ACATGTGA	0.308 ± 0.033
ATGCCATC	0.134 ± 0.0047
ACGTGATC	0.187 ± 0.028
CGTAACAG	0.177 ± 0.013
TAGTATGA	0.233 ± 0.017

Sequence	PBM 8-mer E-score
TAGCAATA	-0.02 ± 0.012
AGCAGACA	-0.0463 ± 0.0083
GCTGGGAA	-0.192 ± 0.031
AGTATTAG	0.147 ± 0.0055
TGAATCAA	0.0626 ± 0.026
AAGACGTC	0.0152 ± 0.028
CGCCACAC	-0.107 ± 0.0099
TACATTAA	0.25 ± 0.03
AATATTCT	0.133 ± 0.011
AATATATT	0.24 ± 0.054
AATTGAAC	-0.0329 ± 0.083
ACGGCCAA	-0.0314 ± 0.0051
TAAGTGTA	-0.00771 ± 0.18
ATTAGTCA	0.172 ± 0.041
CCAATCTA	0.094 ± 0.0061
AGCCACAC	0.111 ± 0.045
CTCCGTCC	-0.114 ± 0.018
ATACTAAC	0.191 ± 0.016
ACCCCAAA	0.2008 ± 0.0017
CCACCTTC	0.0963 ± 0.024
CAGCCATC	0.0539 ± 0.04
AGATAACG	0.259 ± 0.041
